The whole screen tested about 13,000 compounds, of which about 3,200 (25%) showed an effect of 50% or more. The list shows a part of the results.
Test system: P. falciparum stage V gametocytes
Parameters: BacTiter-Glo ATP luminescence viability of purified stage V gametocytes in 384-well plates, per cent inhibition versus DMSO
Settings: 48 h, 5 µM; inhibitor

Compared with C=CC[C@H](C[C@H](O)[C@H](Cc1ccccc1)NC(=O)c1ccc(-n2cccn2)cc1)C(=O)NC1CCCCC1 [TCMDC-141420], CCNc1cc(C(=O)N[C@@H](Cc2ccccc2)[C@H](O)CNCCc2ccccc2)cc(N2CCCC2=O)c1 [TCMDC-141682] is higher in “% Inhibition” value: 10.16% for the first, 21.5% for the second.

First: CCc1c(C)nc(-n2nc(C)cc2NC(=O)C(CC)c2ccccc2)[nH]c1=O (stereo not shown) [TCMDC-124935]
Second: CCn1c(C)cc(C=C2SC(=Nc3ccccc3)NC2=O)c1C [TCMDC-124456]
The “% Inhibition” value of the first is higher: 27.05% for the first, -43.68% for the second.

Compared with O=C(Nc1ccc(Cl)cc1)Nc1nc2ccc([N+](=O)[O-])cc2[nH]1 [TCMDC-137530], O=[N+]([O-])c1ccc2ncnc(Nc3ccc(F)c(Cl)c3)c2c1 [TCMDC-123784] is lower in “% Inhibition” value: 30.09% for the first, 0.775% for the second.

Compared with O=[N+]([O-])c1ccc2nc(Nc3ccc(Cl)c(Cl)c3)c(Nc3ccc(Cl)c(Cl)c3)nc2c1 [TCMDC-125794], Clc1ccc(Nc2nc3ccc(Cl)cc3nc2Nc2ccc(Cl)cc2)cc1 [TCMDC-137772] is higher in “% Inhibition” value: 113.6% for the first, 143.7% for the second.

First: Brc1ccc(Nc2nc3ccccc3nc2Nc2ccc(Br)cc2)cc1 [TCMDC-125776]
Second: Oc1ccc(Nc2ccnc3cc(Cl)ccc23)cc1 [TCMDC-125528]
The “% Inhibition” value of the first is higher: -38.43% for the first, -45.78% for the second.

Compared with O=S(=O)(NCCCN1CCOCC1)c1ccc2nccc(Nc3ccc(Oc4ccccc4)cc3)c2c1 [TCMDC-138692], CCCN1CCC(NCc2cn(C)nc2-c2ccc(Oc3ccccc3)cc2)CC1 [TCMDC-124676] is higher in “% Inhibition” value: -57.28% for the first, 46.58% for the second.

Compared with FC(F)(F)c1cccnc1N1CCC(Nc2nc3ccc(Cl)cc3[nH]2)CC1 [TCMDC-135644], CS(=O)(=O)c1ccc(-c2cc(C(F)(F)F)nc(N[C@@H]3CCCC[C@H]3OCc3ccccc3)n2)cc1 [TCMDC-138567] is higher in “% Inhibition” value: -32.98% for the first, -4.461% for the second.

Going from CS(=O)(=O)N1CC2(CCN(CCC(NC(=S)Nc3ccccc3)c3ccc(Cl)c(Cl)c3)CC2)c2ccccc21 (stereo not shown) [TCMDC-141770] to CS(=O)(=O)N1CC2(CCN(CCC(NC(=O)Nc3ccccc3)c3ccc(Cl)c(Cl)c3)CC2)c2ccccc21 (stereo not shown) [TCMDC-141766], the “% Inhibition” value falls from 57.16% to 12.26%.

First: CS(=O)(=O)N1CC2(CCN(CCC(NC(=O)NCc3ccc(Cl)c(Cl)c3)c3ccc(Cl)c(Cl)c3)CC2)c2ccccc21 (stereo not shown) [TCMDC-141769]
Second: COc1ccc(CC(=O)NC(CCN2CCC3(CC2)CN(S(C)(=O)=O)c2ccccc23)c2ccc(Cl)c(Cl)c2)cc1OC (stereo not shown) [TCMDC-141764]
The “% Inhibition” value of the first is lower: -4.824% for the first, 25.44% for the second.

First: COc1cc(C(=O)N2CCC(CCN3CCC4(CC3)CN(S(C)(=O)=O)c3ccccc34)CC2Cc2ccc(Cl)c(Cl)c2)cc(OC)c1OC (stereo not shown) [TCMDC-141627]
Second: C[C@@H](NC(=O)NC(CCN1CCC2(CC1)CN(S(C)(=O)=O)c1ccccc12)c1ccc(Cl)c(Cl)c1)c1ccccc1 (stereo partly shown) [TCMDC-141767]
The “% Inhibition” value of the first is higher: 50.03% for the first, 25.06% for the second.

First: CS(=O)(=O)c1cccc(-c2ccc3oc(C(N)=O)c(NC(=O)c4cccs4)c3c2)c1 [TCMDC-138862]
Second: O=C1NC(=O)C(c2ccc(Cl)cc2)=C1Nc1cccc(S(=O)(=O)C(F)(F)F)c1 [TCMDC-139487]
The “% Inhibition” value of the first is lower: 19.31% for the first, 41.44% for the second.

Going from O=C(CCCCCNC(=O)c1ccc(O)c(-c2ccc(Cl)c(Cl)c2)c1)NCCN1CCCCC1 [TCMDC-140856] to CCCCCCNC(=O)C1Cc2c([nH]c3ccc(Br)cc23)C2(CCN(CCc3ccccc3)CC2)N1 (stereo not shown) [TCMDC-141182], the “% Inhibition” value falls from 8.201% to -10.63%.

Compared with COc1cc(Cc2cnc(N)nc2N)cc(OCCCc2cc(OCc3ccccc3)no2)c1OC [TCMDC-138084], COc1cc(Cc2cnc(N)nc2N)cc(OC)c1OCCCCCN1C(=O)c2ccccc2C1=O [TCMDC-138036] is higher in “% Inhibition” value: 0.05649% for the first, 16.13% for the second.

First: COc1ccc(C(=O)C2CC2CN2CC=C(c3c[nH]c4cccc(Br)c34)CC2)cc1 (stereo not shown) [TCMDC-136801]
Second: COc1cccc(C(=O)C2CC2CN2CC=C(c3c[nH]c4cccc(Br)c34)CC2)c1 (stereo not shown) [TCMDC-136773]
The “% Inhibition” value of the first is lower: -30.41% for the first, -17.42% for the second.

First: Cc1[nH]c2cc(F)ccc2c1C1=CCN(CCCCC2(C)C(=O)Nc3ccccc32)CC1 (stereo not shown) [TCMDC-141003]
Second: Cc1[nH]c2ccccc2c1C1=CCN(CCCCC2(C)C(=O)Nc3ccccc32)CC1 (stereo not shown) [TCMDC-140740]
The “% Inhibition” value of the first is higher: -43.4% for the first, -83.27% for the second.

Compared with Cc1[nH]c2ccccc2c1C1=CCN(CCCCC2(C)C(=O)Nc3cccc(F)c32)CC1 (stereo not shown) [TCMDC-140942], COc1cccc(C(=O)C2CC2CN2CC=C(c3c(C)[nH]c4ccccc34)CC2)c1 (stereo not shown) [TCMDC-136874] is higher in “% Inhibition” value: 52.59% for the first, 78.13% for the second.

Compared with COc1ccc(C(=O)C2CC2CN2CC=C(c3c[nH]c4ccc(OC)nc34)CC2)cc1 (stereo not shown) [TCMDC-136873], COc1cccc(C(=O)C2CC2CN2CC=C(c3c[nH]c4ccc(OC)nc34)CC2)c1 (stereo not shown) [TCMDC-136875] is lower in “% Inhibition” value: 84.74% for the first, 11.19% for the second.

Going from COc1ccc(C(=O)C2CC2CN2CC=C(c3c(C)[nH]c4ccccc34)CC2)cc1 (stereo not shown) [TCMDC-136872] to Cc1[nH]c2ccccc2c1C1=CCN(CC2CC2C(=O)c2ccccc2)CC1 (stereo not shown) [TCMDC-136870], the “% Inhibition” value rises from 7.556% to 56.06%.

Going from COc1ccc2[nH]cc(C3=CCN(CC4CC4C(=O)c4ccccc4)CC3)c2n1 (stereo not shown) [TCMDC-136871] to O=C(c1ccccc1)C1CC1CN1CC=C(c2c[nH]c3ccccc23)CC1 (stereo not shown) [TCMDC-136771], the “% Inhibition” value falls from -1.485% to -5.765%.

Going from Nc1nc(N)c2c(ccc3nn(Cc4cccnc4)cc32)n1 [TCMDC-137968] to Cc1nc2nc(N)nc(N)c2c(C)c1Cc1ccc(C#N)cc1 [TCMDC-137653], the “% Inhibition” value falls from -0.02415% to -12.58%.

First: CC[C@@]1(O)C(=O)OCc2c1cc1n(c2=O)Cc2c-1nc1cc3c(cc1c2CN1CCOCC1)OCO3 [TCMDC-131876]
Second: CCCCCCNC(=O)C1Cc2c([nH]c3ccc(Br)cc23)C2(CCN(Cc3ccccc3)CC2)N1 (stereo not shown) [TCMDC-141181]
The “% Inhibition” value of the first is lower: 7.387% for the first, 96.4% for the second.

Compared with O=c1cc(NCCCNCc2cc(Cl)cc(Cl)c2OCc2ccc(Cl)cc2)[nH]c2ccccc12 [TCMDC-139604], O=C(NCc1ccccc1)C1Cc2c([nH]c3ccc(Br)cc23)C2(CCN(Cc3ccccc3)CC2)N1 (stereo not shown) [TCMDC-141183] is higher in “% Inhibition” value: -52.63% for the first, 77.73% for the second.

First: COc1ccccc1Oc1c(N(C)S(=O)(=O)c2ccc(C(C)C)cc2)nc(C(F)(F)F)nc1N(C)S(=O)(=O)c1ccc(C(C)C)cc1 [TCMDC-132001]
Second: COc1cc(Cl)c(C)cc1N(Cc1ccccc1-c1ccccc1)S(=O)(=O)c1ccc(C(F)(F)F)cc1 [TCMDC-141750]
The “% Inhibition” value of the first is higher: 61.81% for the first, -7.334% for the second.

Compared with O=C(Cn1c(CCc2cccc(F)c2F)cc(=O)c2ccccc21)N(CCN1CCCC1)Cc1ccc(-c2ccc(C(F)(F)F)cc2)cc1 [TCMDC-141120], O=C(Cn1c(CCc2cccc(F)c2F)cc(=O)c2cccnc21)N(CCN1CCCC1)Cc1ccc(-c2ccc(C(F)(F)F)cc2)cc1 [TCMDC-141463] is higher in “% Inhibition” value: -20.2% for the first, 53.17% for the second.

Going from O=C(Cn1c(CCc2cccc(F)c2F)cc(=O)c2cccnc21)N(CCn1ccnc1)Cc1ccc(-c2ccc(C(F)(F)F)cc2)cc1 [TCMDC-141474] to Cn1cncc1CCN(Cc1ccc(-c2ccc(C(F)(F)F)cc2)cc1)C(=O)Cn1c(CCc2cccc(F)c2F)cc(=O)c2cccnc21 [TCMDC-141455], the “% Inhibition” value rises from 11.29% to 99.09%.

Going from Cn1cncc1CCCN(Cc1ccc(-c2ccc(C(F)(F)F)cc2)cc1)C(=O)Cn1c(CCc2cccc(F)c2F)cc(=O)c2cccnc21 [TCMDC-141502] to CC(C)CCNC(=O)C1Cc2c([nH]c3cc(Cl)ccc23)C2(CCN(CCc3ccccc3)CC2)N1 (stereo not shown) [TCMDC-141294], the “% Inhibition” value rises from -3.632% to 25.11%.

Going from CCCOc1ccc(OCCCON2C(N)=NC(N)=NC2(C)C)cc1 [TCMDC-131737] to CCCCCCNC(=O)C1Cc2c([nH]c3ccc(C)cc23)C2(CCN(Cc3ccccc3)CC2)N1 (stereo not shown) [TCMDC-141091], the “% Inhibition” value rises from 9.517% to 29.77%.

First: CC1CCCN(S(=O)(=O)c2ccc(NC(=O)c3cc(-c4ccccc4O)n[nH]3)cc2)C1 (stereo not shown) [TCMDC-125194]
Second: CNC(=O)C1Cc2c([nH]c3cc(Br)ccc23)C2(CCN(CCc3ccccc3)CC2)N1 (stereo not shown) [TCMDC-141261]
The “% Inhibition” value of the first is lower: -32.46% for the first, 85.59% for the second.

First: Cc1cc(C)cc(-n2c(C)cc(/C=C3\SC(=Nc4ccc(Cl)cc4)NC3=O)c2C)c1 [TCMDC-124103]
Second: Cc1cc(C=C2SC(=Nc3ccccc3)N(C3CCCC3)C2=O)c(C)n1-c1ccc(Cl)cc1 [TCMDC-125698]
The “% Inhibition” value of the first is higher: 64.96% for the first, -5.321% for the second.

Compared with CCCNC(=O)C1Cc2c([nH]c3ccc(Br)cc23)C2(CCN(CCc3ccccc3)CC2)N1 (stereo not shown) [TCMDC-141184], CCCNC(=O)C1Cc2c([nH]c3cc(Br)ccc23)C2(CCN(CCc3ccccc3)CC2)N1 (stereo not shown) [TCMDC-141260] is lower in “% Inhibition” value: 7.991% for the first, -73.32% for the second.

Going from CNC(=O)C1Cc2c([nH]c3ccc(Br)cc23)C2(CCN(CCc3ccccc3)CC2)N1 (stereo not shown) [TCMDC-141185] to O=C(NCC1CC1)C1Cc2c([nH]c3ccc(Br)cc23)C2(CCN(CCc3ccccc3)CC2)N1 (stereo not shown) [TCMDC-141180], the “% Inhibition” value falls from -21.04% to -28.21%.

First: CC(C)CCNC(=O)C1Cc2c([nH]c3cc(Br)ccc23)C2(CCN(CCc3ccccc3)CC2)N1 (stereo not shown) [TCMDC-141259]
Second: CC(C)CCNC(=O)C1Cc2c([nH]c3cc(Br)ccc23)C2(CCN(Cc3ccccc3)CC2)N1 (stereo not shown) [TCMDC-141258]
The “% Inhibition” value of the first is lower: -3.364% for the first, 102.3% for the second.

From article PMC4552634, “A New Set of Chemical Starting Points with Plasmodium falciparum Transmission-Blocking Potential for Antimalarial Drug Discovery” (PLoS ONE, 2015)
